Assay [1] has as its system HT29 RNF43 G659fs (RNF43 659mut, CRISPR-edited). In words: cell viability activity relative to DMSO (negative = inhibition); higher = more viable cells (less growth inhibition). As to conditions: 5 µM; 96 h. The method, then:
(§1)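 Broad Repurposing Library primary screen at a single dose of 5 uM. HT29 sg-Ctrl and HT29 RNF43 G659fs CRISPR-edited isogenic cells were seeded at 2500 cells/well in 384-well plates in duplicate and treated for 96 h. Viability was read by CellTiter-Glo and reported as % activity relative to DMSO, with MG132 as the positive control (negative = growth inhibition).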

Assay [2] has as its system HT29 sg-Ctrl (RNF43 wildtype). The description is as above. As to conditions: 5 µM; 96 h. The method, then:
as §1

Several values for one entry are separate records, joined by “and”; a condition that tells them apart may be missing. Equal values may be shown once.

As for `CCN(CC)CCNC(=O)c1c(C)[nH]c(/C=C2\C(=O)Nc3ccc(F)cc32)c1C`, the cell viability activity was -99.7% in assay [1] and -99.2% in assay [2].

On to `Cn1cc(-c2ccncc2)c(-c2ccc(OCc3ccc4ccccc4n3)cc2)n1`, for which the values for the cell viability activity in assay [1] and in assay [2] were -46.2% and -38.8%, respectively.

As for `CC[C@]1(O)C[C@H]2CN(CCc3c([nH]c4ccccc34)[C@@](C(=O)OC)(c3cc4c(cc3OC)N(C=O)[C@H]3[C@@](O)(C(=O)OC)[C@H](OC(C)=O)[C@]5(CC)C=CCN6CC[C@]43[C@@H]65)C2)C1`, the cell viability activity in assay [1] is -28.3%; in assay [2], -54.5%.

On to `COc1cc2ncnc(Sc3nnc(C)s3)c2cc1OC`, for which the cell viability activity in assay [1] is -29.5%; in assay [2], 14.6%.

For the molecule `CC(C)c1cc(C(C)C)c(-c2csc(N(CCN(C)C)Cc3cccnc3)n2)c(C(C)C)c1`, the cell viability activity was -24% in assay [1] and -63.4% in assay [2].

Turning to `CCCCCCCCCCCCCCC[C@@H](O)[C@@H](N)CO`, the figures for the cell viability activity in assay [1] and in assay [2] were -36.8% and -43.8%, respectively.

Turning to `CC(C)[C@](O)(c1ccc2cc(OC(F)F)c(OC(F)F)cc2c1)c1c[nH]nn1`, the cell viability activity was -54.8% in assay [1] and 9.17% in assay [2].

As for `CN(NC(=O)CC(=O)NN(C)C(=S)c1ccccc1)C(=S)c1ccccc1`, the cell viability activity was -30.6% in assay [1] and -15.3% in assay [2].

`COc1cc2c(Oc3ccc(NC(=O)C4(C(=O)Nc5ccc(F)cc5)CC4)cc3F)ccnc2cc1OCCCN1CCOCC1`: the cell viability activity in assay [1] was -92.2%; in assay [2], -37.8%.

As for `CCNCCCNCCCCNCCCNCC`, the cell viability activity is -31% in assay [1] and -43.8% in assay [2].

In the case of `CO[C@@H](C(=O)N1Cc2[nH]nc(NC(=O)c3ccc(N4CCN(C)CC4)cc3)c2C1)c1ccccc1`, the results for the cell viability activity in assay [1] and in assay [2] were -62% and -55.5%, respectively.

Take `CC(=O)N(O)CCCCCNC(=O)CCC(=O)N(O)CCCCCNC(=O)CCC(=O)N(O)CCCCCN`: the cell viability activity in assay [1] was -56.3%; in assay [2], -45%.

As for `Cn1c(=O)n(-c2ccc(C(C)(C)C#N)cc2)c2c3cc(-c4cnc5ccccc5c4)ccc3ncc21`, the cell viability activity in assay [1] was -56.8%; in assay [2], -44.1%.

In the case of `Cn1cncc1[C@@](N)(c1ccc(Cl)cc1)c1ccc2c(c1)c(-c1cccc(Cl)c1)cc(=O)n2C`, the cell viability activity in assay [1] is -30.6%; in assay [2], -33.3%.

As for `c1cc(Nc2cc(C3CC3)[nH]n2)nc(Nc2ccc3nc[nH]c3c2)n1`, the values for the cell viability activity in assay [1] and in assay [2] were -29.4% and -65.9%, respectively.

With `CC[C@H](C)[C@@H]([C@@H](CC(=O)N1CCC[C@H]1[C@H](OC)[C@@H](C)C(=O)N[C@@H](Cc1ccccc1)c1nccs1)OC)N(C)C(=O)[C@@H](NC(=O)[C@H](C(C)C)N(C)C)C(C)C`, the cell viability activity in assay [1] was -55.7%; in assay [2], -43%.

As to `COc1cc(C(=O)NC2CCN(C)CC2)c(F)cc1Nc1ncc2c(n1)N(C1CCCC1)CC(F)(F)C(=O)N2C`, the results for the cell viability activity in assay [1] and in assay [2] were -65.9% and -68.1%, respectively.

In the case of `O=C1/C(=C/c2ccccc2)C(NC2CCCCC2)c2ccccc21` (centres undefined), the cell viability activity in assay [1] was -91.7%; in assay [2], -74.6%.

With `Cc1cnc(Nc2ccc(OCCN3CCCC3)cc2)nc1Nc1cccc(S(=O)(=O)NC(C)(C)C)c1`, the cell viability activity in assay [1] is -95%; in assay [2], -92.4%.

Regarding `CCN(CC)CCNC(=O)c1ccc(NC(C)=O)cc1`, the cell viability activity in assay [1] is -53.2%; in assay [2], -3.92%.

In the case of `COc1cc(OC)cc(N(CCNC(C)C)c2ccc3ncc(-c4cnn(C)c4)nc3c2)c1`, the cell viability activity in assay [1] is -70.3%; in assay [2] it was -64.7%.

Turning to `O=C(CCCCCCNC(=O)c1cnc(N(c2ccccc2)c2ccccc2)nc1)NO`, the cell viability activity in assay [1] is -34.4%; in assay [2], -45.9%.

As for `O=C(NOCC1CC1)c1ccc(F)c(F)c1Nc1ccc(I)cc1Cl`, the cell viability activity in assay [1] is -66.2%; in assay [2] it was -77.6%.

`Clc1cc(Cl)c(OCC#CI)cc1Cl`: the figures for the cell viability activity in assay [1] and in assay [2] were -35.5% and -23.2%, respectively.

`N#Cc1cc2c(OCC(O)CN3CCN(C(c4ccccc4)c4ccccc4)CC3)cccc2[nH]1` (centres undefined): the figures for the cell viability activity in assay [1] and in assay [2] were -23.9% and -20.5%, respectively.

`CN1CCN(Cc2ccc(-c3cnc4[nH]cc(-c5ccc6[nH]ccc6c5)c4c3)cc2)CC1`: the cell viability activity in assay [1] was -90.1%; in assay [2] it was -82.4%.

As for `NC(=O)c1cnc(N[C@@H]2CCCC[C@@H]2N)nc1Nc1cccc(-n2nccn2)c1`, the cell viability activity in assay [1] was -35.6% and -40.3%; in assay [2], -34.2% and -41.6%.

Take `Nc1nccc2c1ncn2C1C=C(CO)C(O)C1O` (centres undefined): the cell viability activity was -38.4% in assay [1] and -46.7% in assay [2].

Turning to `COCC[n+]1c2c(n(Cc3cnccn3)c1C)C(=O)c1ccccc1C2=O`, the cell viability activity in assay [1] is -96.6%; in assay [2] it was -95.6%.

On to `CC(=O)Nc1nc(C)c(-c2ccc(Cl)c(S(=O)(=O)NCCO)c2)s1`, for which the cell viability activity is -53.2% in assay [1] and -38.4% in assay [2].

In the case of `O=C(NO)c1cnc(N2CCN(S(=O)(=O)c3ccc4ccccc4c3)CC2)nc1`, the results for the cell viability activity in assay [1] and in assay [2] were -64.4% and -48.5%, respectively.

Consider `CC(C)(C)c1cc(NC(=O)Nc2ccc(-c3cn4c(n3)sc3cc(OCCN5CCOCC5)ccc34)cc2)no1`, for which the cell viability activity in assay [1] is -46.2%; in assay [2], -40.7%.

Consider `Cc1c(C(=O)N2CCOc3ccc(-c4ccc(N)nc4)cc3C2)ccc(S(C)(=O)=O)c1F`, for which the cell viability activity in assay [1] was -41.2%; in assay [2] it was -32.1%.

Turning to `COCCOC(=O)C1=C(C)NC(C)=C(C(=O)OC/C=C/c2ccccc2)C1c1cccc([N+](=O)[O-])c1` (centres undefined), the cell viability activity in assay [1] was -57.6%; in assay [2], -50.7%.

On to `Nc1ccc(-c2ccc3ncc4ccc(=O)n(-c5cccc(C(F)(F)F)c5)c4c3c2)cn1`, for which the cell viability activity in assay [1] was -63.8%; in assay [2], -42.1%.

As for `CN(C)C/C=C/C(=O)Nc1ccc(C(=O)Nc2cccc(Nc3ncc(Cl)c(-c4c[nH]c5ccccc45)n3)c2)cc1`, the cell viability activity in assay [1] is -87.2%; in assay [2], -86.4%.

On to `CCCCCCCCNC(C)C(O)c1ccc(SC(C)C)cc1` (centres undefined), for which the cell viability activity in assay [1] is -87.2%; in assay [2] it was -12.2%.

The values above are taken from the supplement of paper PMC9177965.
